Experimental findings from PubChem BioAssay (NCI) are described below.

The panel holds about 83,000 compounds, 20% with a hit somewhere; the sample as a whole holds those more often.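 In brief: 96-well plates, 48 h treatment, single concentration, percent growth endpoint.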 Unmarked numbers belong to inactive results. Activity calls are given as the source filed them. Rule for the calls: active = growth percent below 10; inactive = the rest.

Among the test systems are NCI-H23 lung; NCI-H226 lung; NCI-H322M lung; HOP-62 NSCLC; NCI-H460 lung; HOP-92 NSCLC; NCI-H522 lung; A549/ATCC NSCLC; 786-0 renal; COLO 205 colon; DU-145 prostate; K-562 leukemia; MALME-3M melanoma; MDA-MB-231 breast; RXF 393 renal; SF-268 CNS; SF-295 CNS; SF-539 CNS; UACC-257 melanoma; M14 melanoma.
Common to all, as to assay: NCI-60 one-dose screen, 48 h (100 = growth as untreated, 0 = no growth, -100 = all killed)
What all share (conditions): 10 µM unless noted

In the case of `C/C(=C(/C)C1CC1CCNC1CCC(NC(=O)OC(C)(C)C)CC1)c1ccccc1` (stereo not given), the growth was 70.8% with NCI-H23 lung; 80.1% with NCI-H226 lung; 89.2% with NCI-H322M lung; 84.4% with HOP-62 NSCLC; 57.6% in the assay with NCI-H460 lung; 54.8% in the assay on HOP-92 NSCLC. In addition, the growth was 68.6% with NCI-H522 lung; 73.4% with A549/ATCC NSCLC; 65.6% with 786-0 renal; -56% (active) with COLO 205 colon; 84.6% in the assay on DU-145 prostate; 0.99% (active) in the assay with K-562 leukemia. For the same compound, the growth in the assay with MALME-3M melanoma was 36.6%; in the assay on MDA-MB-231 breast it was 72.9%; in the assay on RXF 393 renal it was 42.7%; in the assay on SF-268 CNS, 84.7%; with SF-295 CNS, 77.8%; in the assay with SF-539 CNS, 63.5%. The growth is 55.4% in the assay with UACC-257 melanoma and 21.3% in the assay on M14 melanoma.
For the compound `N#Cc1cccc(-c2cc(-c3ccc4c(c3)OCCO4)[nH]n2)c1`, the growth in the assay on NCI-H23 lung was 50%; in the assay with NCI-H226 lung it was 72.2%; in the assay on NCI-H322M lung, 54.8%; in the assay on HOP-62 NSCLC, 43.5%; in the assay on NCI-H460 lung, 15%; in the assay with HOP-92 NSCLC, 75.5%. In addition, the growth in the assay on NCI-H522 lung is 23.8%; in the assay with A549/ATCC NSCLC, 47.8%; with 786-0 renal, 63.4%; in the assay on COLO 205 colon, 20.2%; in the assay with DU-145 prostate, 34.7%; in the assay on K-562 leukemia it was 13.6%. Further, the growth is 36.1% with MALME-3M melanoma; 42% in the assay on MDA-MB-231 breast; 32.4% with RXF 393 renal; 61% in the assay with SF-268 CNS; 27.1% in the assay on SF-295 CNS; 25% in the assay with SF-539 CNS. Moreover, the growth is 71.1% in the assay on UACC-257 melanoma and 7.59% (active) with M14 melanoma.
As for `CC1=C(C)C(=O)C(Nc2cccc(C(=O)OC(C)(C)C)c2)=C(Cl)C1=O`, the growth with NCI-H23 lung is 92.4%; with NCI-H226 lung, 91.3%; in the assay with NCI-H322M lung, 99.5%; in the assay with HOP-62 NSCLC, 103%; in the assay with NCI-H460 lung, 99.8%; in the assay on HOP-92 NSCLC, 56.4%. The growth with NCI-H522 lung was 81.7%; in the assay on A549/ATCC NSCLC it was 90.4%; with 786-0 renal, 96.5%; in the assay on COLO 205 colon it was 118%; in the assay on DU-145 prostate, 103%; with K-562 leukemia it was 21.6%. The growth in the assay on MALME-3M melanoma was 94.4%; in the assay with MDA-MB-231 breast, 48.9%; in the assay on RXF 393 renal, 103%; in the assay on SF-268 CNS it was 92%; in the assay on SF-295 CNS, 105%; in the assay on SF-539 CNS, 96.6%. The growth in the assay on UACC-257 melanoma was 91.4%; with M14 melanoma, 83.3%.
Regarding `COc1ccc(/C=N/N=C(/c2ccccc2)c2ccc3nc(-c4ccc(Cl)cc4)[nH]c3c2)cc1`, the growth is 91.1% with NCI-H23 lung; 77% in the assay with NCI-H226 lung; 84.3% in the assay with NCI-H322M lung; 99.3% in the assay with HOP-62 NSCLC; 90% in the assay on NCI-H460 lung; 106% in the assay with HOP-92 NSCLC. The growth with NCI-H522 lung was 72.9%; in the assay with A549/ATCC NSCLC, 75.1%; with 786-0 renal it was 76.9%; in the assay on COLO 205 colon, 72%; with DU-145 prostate, 86.5%; with K-562 leukemia, 47.9%. For the same compound, the growth with MALME-3M melanoma was 90.6%; with MDA-MB-231 breast, 95%; with RXF 393 renal it was 83.3%; with SF-268 CNS, 88.7%; with SF-295 CNS, 81.3%; in the assay with SF-539 CNS, 87.7%. Also, the growth in the assay on UACC-257 melanoma is 101%; in the assay with M14 melanoma, 75.3%.
As to `O=C1[C@@H]2Cc3c([nH]c4ccccc34)[C@H](c3ccc(Br)cc3)N2C(=O)CN1C1CCN(Cc2c(Cl)cccc2Cl)CC1`, the growth in the assay on NCI-H23 lung was 91.7%; in the assay on NCI-H226 lung it was 85.8%; in the assay with NCI-H322M lung, 95.1%; with HOP-62 NSCLC, 91.9%; with NCI-H460 lung it was 97.5%; in the assay with HOP-92 NSCLC, 94.1%. Besides, the growth in the assay with NCI-H522 lung was 91.7%; in the assay with A549/ATCC NSCLC it was 93%; in the assay on 786-0 renal, 99.8%; in the assay on COLO 205 colon, 105%; with DU-145 prostate, 96.3%; with K-562 leukemia it was 74.2%. Further, the growth in the assay with MALME-3M melanoma was 107%; in the assay on MDA-MB-231 breast it was 89%; in the assay with RXF 393 renal, 120%; in the assay with SF-268 CNS, 81.3%; in the assay on SF-295 CNS, 100%; in the assay on SF-539 CNS, 105%. The growth is 102% in the assay with UACC-257 melanoma and 92.8% with M14 melanoma.
`CN1CCN(c2ccc(Nc3nc(NCCCNS(=O)(=O)c4cccc5ccccc45)c4sccc4n3)cc2)CC1`: the growth in the assay with NCI-H23 lung was 30.4%; in the assay on NCI-H226 lung it was 86%; in the assay on NCI-H322M lung it was 11.4%; with HOP-62 NSCLC it was 25.6%; in the assay with NCI-H460 lung, -14% (active); with HOP-92 NSCLC it was -43.6% (active). Further, the growth in the assay with NCI-H522 lung is -81.1% (active); in the assay on A549/ATCC NSCLC it was -9.22% (active); in the assay with 786-0 renal, -82.1% (active); in the assay with COLO 205 colon, -74.1% (active); with DU-145 prostate, -6.73% (active); in the assay with K-562 leukemia it was 5.72% (active). Moreover, the growth with MALME-3M melanoma is -91.6% (active); in the assay with MDA-MB-231 breast, -29% (active); with RXF 393 renal, -87.1% (active); in the assay with SF-268 CNS, -24.1% (active); with SF-295 CNS it was -71.8% (active); in the assay with SF-539 CNS, -92.1% (active). The growth with UACC-257 melanoma is -89% (active); with M14 melanoma it was -81.9% (active).
